# ALDH1A1 inh: ALDH1A1 (human) enzyme inhibition; 220,000 tested, 7.3% active; P00352; Purified ALDH1A1, NADH fluorescence, propionaldehyde substrate; Potency, µM (titrated, usually from 75.3 µM), for the others: at the highest dose activity, negative = inhibition, actives largely listed as inhibitors; AID 1030; active means well fitted inhibition curve with a large enough effect, not every such curve was filed as active; inconclusive means small, poorly fitted or top-dose-only effect, or another doubt; inactive means no such curve, though single readings can be large or run the other way;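 further: plate controls were no enzyme wells and a reference inhibitor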
# Sfp inh: Sfp phosphopantetheinyl transferase inhibition; Biochemical Sfp PPTase activity, qHTS; Potency, µM, for inactives: largest response in the series, negative = inhibition, hits mostly inhibitors; 310,000 tested, 3.5% active; AID 1490;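 further: the enzyme is Sfp with the accession as filed and its product quenches rhodamine fluorescence; 0% = enzyme reaction without inhibitor and -100% = no enzyme wells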
#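 Reaction rates are the 30-min fluorescence difference (ex 525, em 598 nm) in wells containing 15 nM Sfp, 5 uM rhodamine-CoA and 12.5 uM BHQ-2-YbbR at pH 7.6 with 10 mM MgCl2.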
# PLK1 PBD inh: inhibitors of human PLK1 polo-box domain binding | P53350 | Plk1 PBD binding of FITC phosphopeptide, fluorescence polarization | Potency, µM, inactives show max response, negative = inhibition, hits mostly inhibitors | 360,000 tested, 2.8% active; further: series mostly up to about 57 µM; nearly all actives have a fitted effect of over 65% in size
# Gal4-VP16 FLuc: Gal4-VP16 reporter inhibition counter-screen; Drosophila S2 Gal4-VP16 UAS-luciferase, luminescence, 20 h; Potency, µM (highest dose often 53.6 µM), without a hit: top-dose activity, negative = inhibition, usual class: inhibitors; 310,000 tested, 3.5% active;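 further: Gal4-VP16 expression switched on by copper sulfate through the metallothionein promoter; nearly all actives have a fitted effect of over 50% in size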
# RORg inh: inhibitors of mouse ROR gamma transcriptional activity | AID 2551 | 310,000 tested, 5.4% active | Drosophila S2 Gal4-RORgamma UAS-luciferase reporter, 20 h | P51450 | Potency, µM (series often up to 53.6 µM), for inactives: top-dose activity change, negative = inhibition, usual class: inhibitors; further: nearly all actives have a fitted effect of over 60% in size
# Target sequence (P51450 whole entry, looked up, the tested form may be a part): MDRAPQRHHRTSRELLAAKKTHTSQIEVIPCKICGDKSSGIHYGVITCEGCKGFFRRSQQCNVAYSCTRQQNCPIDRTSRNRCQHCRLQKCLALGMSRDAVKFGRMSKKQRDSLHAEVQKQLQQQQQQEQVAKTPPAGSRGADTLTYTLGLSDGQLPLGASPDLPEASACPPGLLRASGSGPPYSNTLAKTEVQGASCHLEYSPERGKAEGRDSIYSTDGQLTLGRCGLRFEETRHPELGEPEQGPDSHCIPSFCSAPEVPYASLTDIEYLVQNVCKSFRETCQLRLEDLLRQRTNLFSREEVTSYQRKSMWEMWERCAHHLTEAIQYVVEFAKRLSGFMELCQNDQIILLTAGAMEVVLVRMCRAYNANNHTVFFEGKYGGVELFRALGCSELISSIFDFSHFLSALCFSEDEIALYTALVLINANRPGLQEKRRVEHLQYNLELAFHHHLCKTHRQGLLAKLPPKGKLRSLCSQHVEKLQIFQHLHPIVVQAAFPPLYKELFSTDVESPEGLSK
#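 In this cell-based reporter format, copper sulfate (700 uM final) drives Gal4–ROR gamma fusion expression from a metallothionein promoter in Drosophila Schneider cells; compounds preincubated 1 hr, reporter read after 20 hr at ambient temperature.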
# * hit, by the source's call; ? = inconclusive; nt = not tested or not shown; [ ] = remark or other dose. Compounds with a hit are over-represented: about 12% of the library has one in this group of screens. Unless noted, the call rests on the fitted dose curve; in most records, active means well fitted curve in the direction sought with a large enough effect; inconclusive means small, poorly fitted or top-dose-only effect, or another doubt; inactive means no such curve, though single readings can be large; an effect the other way counts as inactive or inconclusive. Unless noted, on the % scale 0 is the no-effect control and ±100 the full control effect; potency means the concentration at half of the fitted maximal effect.
SMILES,ALDH1A1 inh,Sfp inh,PLK1 PBD inh,Gal4-VP16 FLuc,RORg inh
COC(=O)c1ccc(C)c(NC(=O)CCSc2ccc(C)cc2)c1,-5%,14%,-11%,-3%,-3%
COc1ccc(-c2nc3cnc(OC)nc3n(CCc3ccccc3)c2=O)cc1,?,16%,nt,4%,0%
Cc1ccc([N+](=O)[O-])cc1S(=O)(=O)n1ccnc1C,-1%,9%,4.2µM*,-4%,-37%
O=S(=O)(c1ccccc1)N(F)S(=O)(=O)c1ccccc1,nt,nt,27µM*,nt,nt
Cc1ccc(/C=C/C(=O)Nc2ccccc2C(N)=O)cc1,-1%,-9%,-3%,?,3.5µM*
CC1(c2nnnn2C2CCCC2)CCC(=O)N1c1ccc2c(c1)OCCO2 (stereo not drawn),nt,nt,-12%,nt,nt
CC(C)(C)c1nnc(N/N=C/c2ccccc2O)n(N)c1=O,6%,-3%,0%,11µM*,10µM*
CSc1ccccc1NC(=O)CSc1nnnn1-c1ccccc1SC,11µM*,7%,-2%,-4%,-23%
Cc1cc(C)c2c(-n3cccc3)c(NC(=O)OC(C)C)sc2n1,?,-1%,-7%,5%,1%
CCN(CC)S(=O)(=O)c1cc(NS(=O)(=O)c2c(Cl)cccc2Cl)ccc1C,?,1%,?,-4%,?
CCOC(=O)c1nnn(-c2ccc([N+](=O)[O-])cc2[N+](=O)[O-])c1C,?,0%,-12%,?,7.1µM*
Oc1ccc(Cl)cc1/C=C/c1ccc2cccc(O)c2n1,3%,13%,9%,4.5µM*,3.2µM*
COc1ccc(NC(=O)c2cc(C3CCCCN3C(=O)CCCc3ccccc3)on2)c(C)c1 (stereo not drawn),nt,nt,3%,nt,nt
O=C(Nc1ccccc1Cl)c1cc(C2CCCCN2C(=O)CCCc2ccccc2)on1 (stereo not drawn),nt,nt,-1%,nt,nt
CCC(CO)n1c(SCc2cc(=O)oc3cc(C)ccc23)nc2ccccc2c1=O (stereo not drawn),4.5µM*,2%,-21%,0%,6%
Cc1oc2c(cc(NS(=O)(=O)c3ccc(Cl)cc3)c3ccccc32)c1C(=O)O,nt,-26%,?,2%,1%
O=C(COc1ccc(-c2ccccc2)cc1)NNC(=O)NC1CCCCC1,8%,13%,-3%,-26%,-11%
CCCc1nc2ccc(C)cn2c1Cc1ccc(C)cc1,nt,nt,-12%,nt,nt
CCCCC1=CC2=C(c3ccco3)C(=O)C(C)(OC(=O)c3ccc(OC)cc3)C(=O)C2=CN1CCCCO (stereo not drawn),?,?,-17%,-1%,?
O=C(C1CCN(c2ncnc3c2nc2n3CCCCC2)CC1)N1CCN(c2ccccc2F)CC1,nt,9%,-3%,-24%,?
Cc1ccc(C)c(-n2c(-c3cccnc3)n[nH]c2=S)c1,?,-22%,-16%,-7%[10 µM],10µM*
Cn1nc(C(=O)NCc2ccc(F)cc2)c2ccccc2c1=O,1%,-4%,-9%,7%,13%
C[C@@H]1CCCCO[C@@H](CN(C)S(=O)(=O)c2cn(C)cn2)[C@@H](C)CN([C@H](C)CO)C(=O)c2cc(N(C)C)ccc2O1,nt,nt,-20%,nt,nt
CC(C)CN(C[C@@H](O)[C@H](Cc1ccccc1)NC(=O)O[C@H]1CO[C@H]2OCC[C@H]21)S(=O)(=O)c1ccc(N)cc1,nt,12%,nt,-1%,38%
Cc1ccc(-c2nc3ccc(Cl)cn3c2Cc2cccc(Cl)c2)cc1,nt,nt,-27%,nt,nt
SMILES,ALDH1A1 inh,Sfp inh,PLK1 PBD inh,Gal4-VP16 FLuc,RORg inh
CCOC(=O)/C(C#N)=C/c1cc2ccccc2nc1N1CCCCC1,19µM*,-15%,-22%,13%,?
COc1cccc([C@@H]2Oc3ccc(Br)cc3C(=O)[C@H]2OC(=O)NCCOc2ccccc2)c1,0%,20%,nt,0%,-1%
COCCNC(=S)NN=C1CCCCCC1,?,56µM*,-4%,6.3µM*,2µM*
COc1ccc(F)cc1C(=O)C1CCCN(Cc2ccc(Sc3nncn3C)o2)C1 (stereo not drawn),5%,15%,0%,3%,27%
C=CCn1c(=S)[nH]c2ccccc2c1=O,-1%,7%,-3%,4.5µM*,5.6µM*
COc1ccc(C(=O)N2CCCC(CCC(=O)NCc3ccc(F)c(F)c3)C2)o1 (stereo not drawn),16µM*,56µM*,?,23%,33%
CCOC(=O)N1CCN(C(=S)NC(=O)c2ccnn2C)CC1,1%,?,-12%,32µM*,?
CC(C)c1ccc(C(=O)N2CCCCC2c2cc(C(=O)NCc3cccnc3)no2)cc1 (stereo not drawn),nt,nt,-12%,nt,nt
CSc1nc(N)c2ncn([C@@H]3O[C@H](COP(=O)(O)OP(=O)(O)O)[C@H](O)[C@H]3O)c2n1,6%,nt,nt,nt,nt
COCCn1nnnc1C(c1cc2cccc(C)c2[nH]c1=O)N1CCN(c2ccccc2F)CC1 (stereo not drawn),16µM*,14µM*,-28%,4%,6%
O=C(C1=C[C@@H](C2CCCCC2)C[C@@H](OCc2ccc(CO)cc2)O1)N1CCN(Cc2ccccc2)CC1,?,-21%,-1%,13µM*,?
N#C/C(=C\c1ccc(C#N)cc1)C(=O)N1CCCC1,7.9µM*,?,nt,4%,18%
O=S1(=O)N=C(Nc2nncs2)c2ccccc21,?,50µM*,24µM*,10µM*,?
c1ccc(N/N=C(\Cc2nc3ccccc3[nH]2)c2ccccc2)cc1,28µM*,9%,-10%,?,-16%[10 µM]
CC(C)(C)NC(=O)NC(=O)CN1CCN(Cc2ccccc2)CC1,?,-8%,30µM*,6%,-3%
CC(C)Sc1nc(-c2ccccc2)cc(=O)[nH]1,20µM*,?,?,-7%,-1%
Cc1ccc(NS(=O)(=O)c2cc(N)ccc2Cl)c(C)c1,nt,-20%,24µM*,?,-9%
S=c1[nH]cnc2scc(-c3ccc(Br)cc3)c12,-4%,8%,?,0.63µM*,0.5µM*
O=[N+]([O-])c1ccc(COc2ccccc2CN2CCCCC2)cc1,nt,nt,-13%,nt,nt
Cc1ccc(C(=O)NCC(=O)OCC(=O)/C=C2\N(C)c3ccccc3C2(C)C)cc1C,?,-5%,30µM*,?,?
O=C(CCl)N1N=C(c2ccco2)CC1c1ccco1 (stereo not drawn),nt,-37%,?,?,10µM*
COc1ccc(Cl)cc1NC(=O)CN1CCN(S(=O)(=O)N2CCCCC2)CC1,nt,14%,-13%,-16%,12%
Cc1cccc(-n2cnc(C(=O)NC3CCCCCC3)c2)n1,?,17%,24µM*,1%,-4%
CC(C)Oc1ccc(F)cc1-c1cc(C(=O)Nc2ccc(C(C)(C)C)cc2)[nH]n1,nt,nt,-4%,nt,nt
CO/N=C\c1ccc(C(=O)N2[C@H](c3ccc(C)cc3)[C@@H](C)CC[C@H]2C(=O)OC)cc1,5%[13.5 µM],15%,nt,2%[10 µM],-1%[10 µM]
Cn1c(/C=C/c2ccc(Br)cc2)c([N+](=O)[O-])c(=O)n(C)c1=O,nt,-14%,-7%,-20%,11µM*

# Compound activity deposited in PubChem BioAssay by National Center for Advancing Translational Sciences (NCATS).
